Measured values from PubChem BioAssay (NCI).
Compounds without any hit were thinned out: in the full panel of roughly 79,000, 15% have a hit. Unmarked numbers belong to inactive results. The source made the active and inactive calls. No stated cut-off is given here; in the data, active means growth inhibition above about 70%; inactive means the rest.

Experiments:
[1] = NCI Yeast Anticancer Drug Screen. Data for the rad50 strain (AID 155);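 further: 0% = growth of vehicle-only cultures of the same strain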; settings: S. cerevisiae rad50 strain growth inhibition; at 50.0 µM; active compounds read high
How it was run: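 Relative growth inhibition (compound vs vehicle) was measured in yeast with a defined repair-gene alteration.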

[2] = NCI Yeast Anticancer Drug Screen. Data for the mec2-1 strain (AID 157); settings: S. cerevisiae mec2-1 strain, at 50.0 µM, active compounds read high
How it was run: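 Each compound was tested on mec2-1 yeast, a strain altered in DNA damage repair or cell cycle control. Growth inhibition is reported relative to vehicle.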

[3] = NCI Yeast Anticancer Drug Screen. Data for the sgs1 mgt1 strain (AID 161);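 further: 0% = growth of cultures given vehicle only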; settings: S. cerevisiae sgs1 mgt1 strain, at 50.0 µM, active compounds read high
How it was run: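 Mutant yeast exposed to compound; growth scored against vehicle-only wells.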

[4] = NCI Yeast Anticancer Drug Screen. Data for the cln2 rad14 strain (AID 165);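 further: 0% = growth equal to vehicle treated cultures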; settings: S. cerevisiae cln2 rad14 strain, at 50.0 µM, active compounds read high
How it was run: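 Test compounds were added to cln2 rad14 yeast cultures; inhibition of growth was then determined by comparison with vehicle treatment.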

[5] = NCI Yeast Anticancer Drug Screen. Data for the bub3 strain (AID 167); settings: S. cerevisiae bub3 mutant strain, at 50.0 µM, active compounds read high
How it was run: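 Screening used yeast with an engineered genetic alteration affecting cell cycle control. Compound-exposed cultures were compared with vehicle cultures, and reduced growth was taken as inhibition.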

[6] = NCI Yeast Anticancer Drug Screen. Data for the mlh1 rad18 strain (AID 175); settings: S. cerevisiae mlh1 rad18 strain growth inhibition; at 50.0 µM; active compounds read high
How it was run: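 Inhibition values reflect reduced growth of mutant yeast versus vehicle-treated controls following compound exposure; the mutations affect DNA damage repair.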

| Structure (SMILES) | growth inhibition [1] | growth inhibition [2] | growth inhibition [3] | growth inhibition [4] | growth inhibition [5] | growth inhibition [6] |
| --- | --- | --- | --- | --- | --- | --- |
| CC(=O)c1cccc(F)c1C(C)c1ccc2ccccc2c1 (configuration not stated) | -3.85% | 0.6% | -8.8% | 3.35% | 15.4% | 1.65% |
| O=C(O)CCC(=O)c1ccc(O)cc1 | -0.2% | -27% | -7.1% | -14.7% | -14% | 13.6% |
| COC(=O)c1ccccc1NCc1cc(Cl)ccc1O | 96.2% (active) | 97.3% (active) | 96.7% (active) | 92.8% (active) | 95.8% (active) | 94.9% (active) |
| COc1cc(C2C(C(=O)O)=C(COC(C)=O)Oc3cc4c(cc32)OCO4)cc(OC)c1OC (configuration not stated) | -9.9% | -15.4% | -25.4% | -19.2% | -4.1% | -8.6% |
| COc1ccc(-c2cc3c(c4cc(OC)ccc24)C(=O)OC3=O)cc1 | -29.1% | -5.1% | 20.6% | 1% | 4.4% | -15.1% |
| C=CCNC=O | 2.55% | 3.6% | -6.4% | -5.05% | 14.4% | -18.1% |
| O=C(NC(=O)c1ccccc1F)Nc1ccc(Cl)cc1 | 27.1% | 37.3% | 24.6% | 56.8% | 49.8% | 43.1% |
| COc1ccc(CNc2ccccc2)cc1OC | -6% | 7.95% | -3% | -33.6% | -9.15% | -40% |
| O=C1C2C3CCC(O3)C2C(=O)N1Cc1ccccc1CN1C(=O)C2C3CCC(O3)C2C1=O (configuration not stated) | 82% (active) | 95.2% (active) | 89.2% (active) | 98.6% (active) | 98.1% (active) | 95.8% (active) |
| CN(CCC1(C)C(=O)CCc2ccccc21)Cc1ccccc1 (configuration not stated) | 12.9% | 21.8% | 22.8% | 30.9% | 14.1% | 17.1% |
| NC(=O)c1csc(C2OC3COP(=O)(O)OC3C2O)n1 (configuration not stated) | -21.1% | -26.2% | -38.6% | -5.65% | -29.1% | -28.9% |
| Cc1cc(=O)n(C)c2ccc(N)cc12 | -3.85% | 3.75% | -4% | -14.8% | 10.5% | 1.85% |
| CC(=O)NC1=CC(=O)c2cc(C)cc(O)c2C1=O | 23.3% | 21.9% | 20.1% | 16.2% | 28.1% | -14.6% |
| COc1cc(NCCCCCNC(C)C)c2ncccc2c1OC | -15.1% | -9.9% | -1.95% | -11.3% | 9.05% | -3.1% |
| S=C=NC12CC3CC(CC(C3)C1)C2 | -2% | 0.6% | 0.65% | 15.1% | -4.05% | -15.5% |
| COc1cccc(-c2cc(=O)c3cc(Cl)cnc3[nH]2)c1 | 5.35% | 2.7% | 4.2% | 31.1% | 11.8% | 5.1% |
| NC(=O)NCCSC1CCCCC1O (configuration not stated) | -23.1% | -35% | -28.4% | 3.1% | -64.5% | 6.45% |
| COC(=O)c1cncn1C1CC1 | 8.25% | -7.1% | -3.2% | -58.5% | -2.95% | -8.2% |
| O=S(=O)(c1ccccc1)c1ccc(CI)cc1 | 15.8% | 19.9% | 5.05% | 17.4% | 13.7% | 9.05% |
| CN/N=C(/Cc1occc(=O)c1O)C(=O)Nc1ccc(C)c(C)c1 | 15.4% | 7.05% | -16.7% | 3.15% | 7.35% | 18.1% |
| CC(=O)Nc1ccc2c(c1)Cc1ccc(S(C)(=O)=O)cc1-2 | 23.9% | -7.15% | 10.9% | 6.9% | 0.65% | 44.1% |

| Structure (SMILES) | growth inhibition [1] | growth inhibition [2] | growth inhibition [3] | growth inhibition [4] | growth inhibition [5] | growth inhibition [6] |
| --- | --- | --- | --- | --- | --- | --- |
| CN(CCS)C(=N)N | 4.75% | -14.9% | 2.55% | 7.8% | -0.65% | -11.4% |
| COc1ccc(/C=C/C2=CC(=O)CC(/C=C/c3ccc(OC)c(OC)c3)C2)cc1OC (configuration not stated) | 45% | 46.5% | 28.9% | 49.6% | 58.6% | 43.9% |
| COc1ccc(CNc2cc(OC)c(OC)c(OC)c2)cc1 | -49.1% | -36.7% | -9.55% | 9.25% | -20.4% | -33.1% |
| CCOC(=O)C1C(=O)CC(=O)C(C(=O)OCC)C1C1CC=CCC1 (configuration not stated) | 51% | 69.5% | 78.5% (active) | 38.7% | 70.7% (active) | 78.5% (active) |
| Nc1ccc([N+](=O)[O-])c(Cl)c1 | 5.35% | -8.3% | -11% | -18.1% | -13.1% | 13.3% |
| CCC1C(=O)Nc2ccccc21 (configuration not stated) | 16.4% | 16.9% | 1.3% | 7.85% | 13.8% | 8.5% |
| O=C(O)C(CCC1CCC=CCC1)C(=O)O | -13.8% | -6.7% | -9.25% | -2.45% | 5.6% | -7.05% |
| CCCCCCCCC(Nc1ccccc1)C(O)CCCCCCCC(=O)O (configuration not stated) (tested in a mixture with another compound) | -0.1% | 1.8% | 7.5% | -6.1% | -7.35% | 16.2% |
| O=C1C(=O)C([n+]2cccc3ccccc32)=C([O-])C2=C1C1c3ccccc3C2c2ccccc21 | 98.8% (active) | 98.4% (active) | 98.9% (active) | 98.8% (active) | 91% (active) | 98.6% (active) |
| COc1ccc(Cc2ccc(CO)cc2)cc1 | 4.6% | -18.9% | -31.9% | -20% | -7.7% | -14.2% |
| COc1ccc(C(=O)CC(=O)CCC(=O)Nc2cc(C)ccc2C)cc1 | -6.55% | 5.2% | 18.2% | -7.75% | 5.25% | 25.1% |
| CC1=CCCCC1=O | -7.25% | -4.35% | 5.6% | 2.4% | -12.9% | -4.15% |
| CC1=NNC(=O)C1CCS (configuration not stated) | -3.55% | 4.35% | -1.45% | -3.1% | -8% | -7.4% |
| O=C(O)CC1CCCc2ccccc2C1CC(=O)O (configuration not stated) | 5.25% | -4.3% | 10.4% | 8.8% | 6.85% | 7.4% |
| COc1ccc(SC2=CC(=O)c3ccccc3C2=O)cc1 | 41% | 11.2% | 34.2% | -16.4% | -11.6% | 30.6% |
| c1ccc(-c2cc3cc4c(cc3[nH]2)Oc2ccccc2O4)cc1 | 5.45% | 14.4% | 18.4% | 10.8% | 5.2% | 3.1% |
| CCC1=NO[C@@H](C(=O)OCc2ccccc2)[C@H]1C | -12.2% | 5.25% | -7.2% | -29.2% | 9.15% | -21.4% |
| COc1ccc(NC(=O)ON(C)C)cc1 | 4.45% | -26.6% | 5.15% | -63.1% | 3.75% | -5.75% |
| O=C1C=CC2(CCC23C=CC(=O)O3)O1 (configuration not stated) | 13% | 1.95% | 11% | 4.2% | 12.2% | 20.1% |
| CCOC(=O)C(C#N)C1CC2CCC1C2 (configuration not stated) | -30.2% | -57.4% | -22.2% | -4.9% | -27.1% | -56.8% |
| O=C(OCCN=C1c2ccccc2CCc2ccccc21)c1ccccc1 | -12.2% | -6.45% | 18.9% | 6.8% | 37.3% | 0.4% |
